# PMC4336329 (PLoS ONE, 2015)
# Among all 310,000 compounds or so, about 14,000 (4.5%) showed an effect of 50% or more. The effect is printed as a negative number. The entries come from a sample that favours strong results as a whole.
# Target: human ether-à-go-go-related gene (hERG) potassium channel (human, UniProt Q12809)
# Experiment: primary screen, population patch clamp on CHO cells stably expressing hERG; higher = less effect of the substance
# 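Also: peak tail current of the secondary pulse compared with the same well before compound.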
# Chain of human ether-à-go-go-related gene (hERG) potassium channel (Q12809 whole entry, looked up): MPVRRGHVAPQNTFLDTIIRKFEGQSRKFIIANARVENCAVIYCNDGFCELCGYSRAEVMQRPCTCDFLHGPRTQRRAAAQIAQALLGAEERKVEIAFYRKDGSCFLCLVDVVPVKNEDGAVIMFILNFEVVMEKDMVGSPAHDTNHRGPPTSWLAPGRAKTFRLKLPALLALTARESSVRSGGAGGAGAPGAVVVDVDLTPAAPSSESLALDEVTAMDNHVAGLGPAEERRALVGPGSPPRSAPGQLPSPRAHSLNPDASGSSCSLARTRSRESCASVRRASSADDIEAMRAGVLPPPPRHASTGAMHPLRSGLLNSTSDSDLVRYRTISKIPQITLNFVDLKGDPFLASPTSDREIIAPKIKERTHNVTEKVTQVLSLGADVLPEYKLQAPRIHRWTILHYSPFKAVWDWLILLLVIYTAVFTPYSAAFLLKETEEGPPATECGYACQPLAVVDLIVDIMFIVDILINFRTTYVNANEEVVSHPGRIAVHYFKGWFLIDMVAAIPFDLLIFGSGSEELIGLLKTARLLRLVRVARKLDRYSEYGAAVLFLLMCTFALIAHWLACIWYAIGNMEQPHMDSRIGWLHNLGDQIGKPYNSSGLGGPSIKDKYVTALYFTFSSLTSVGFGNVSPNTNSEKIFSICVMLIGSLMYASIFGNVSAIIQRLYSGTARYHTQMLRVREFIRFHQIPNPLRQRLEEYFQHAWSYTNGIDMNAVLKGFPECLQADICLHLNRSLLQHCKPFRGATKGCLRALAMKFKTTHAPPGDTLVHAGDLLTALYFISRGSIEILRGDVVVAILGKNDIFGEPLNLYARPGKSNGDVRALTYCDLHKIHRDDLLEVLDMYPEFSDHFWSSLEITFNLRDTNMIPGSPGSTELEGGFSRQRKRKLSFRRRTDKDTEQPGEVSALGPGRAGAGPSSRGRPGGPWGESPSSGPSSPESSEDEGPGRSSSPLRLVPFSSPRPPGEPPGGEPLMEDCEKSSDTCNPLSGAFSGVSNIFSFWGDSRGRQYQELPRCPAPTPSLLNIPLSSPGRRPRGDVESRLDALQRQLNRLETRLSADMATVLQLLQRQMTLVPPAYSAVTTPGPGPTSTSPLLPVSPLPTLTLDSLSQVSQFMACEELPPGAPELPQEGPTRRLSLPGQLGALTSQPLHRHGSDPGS
row,Structure (SMILES),"hERG current change (%, negative = inhibition) at 10uM [%]"
1,CC1(O)N(Cc2ccccc2)C(=O)OC12CCCCC2 (stereo not shown),9.89
2,Cc1ccc(N2C(=O)CC(N3CCN(C4CCc5ccccc5C4)CC3)C2=O)cc1 (stereo not shown),-75.1
3,CC1(C)Cc2nc3scc(NC(=O)c4ccccc4)c3cc2CO1,-0.679
4,CC(=O)Nc1ccc(OCC(O)CN2CCN(c3ccc(F)cc3)CC2)cc1 (stereo not shown),-23.4
5,COC(=O)c1cc(S(=O)(=O)NCc2ccc3c(c2)OCO3)cn1C,-0.484
6,O=C(C1CCCN(c2ncnc3c2nc2n3CCCCC2)C1)N1CCCCC1 (stereo not shown),-18.2
7,Cc1cnccc1CN(C)Cc1cn(C)nc1-c1ccc(Oc2ccccc2)cc1,-27.4
8,CCN(CC)S(=O)(=O)c1ccc(NS(=O)(=O)c2ccc(C)c(C)c2)cc1,-21.6
9,COc1ccccc1CNC(=O)Cn1ccc2cc(S(=O)(=O)N3CCCC3)ccc21,-3.32
10,Nc1c(C(=O)CSc2nc(-c3ccccc3)cs2)c(=O)[nH]c(=O)n1C1CC1,-7.63
11,O=C(Cn1cc[n+](CC(=O)c2ccccc2)c1)c1ccccc1.[Br-],0.024
12,COc1ccc(N(CC(=O)Nc2cccc([N+](=O)[O-])c2C)S(C)(=O)=O)cc1OC,-7.79
13,C=CCN(CC=C)C(=O)C1CCN(S(=O)(=O)c2ccc(-n3cnnn3)cc2)CC1,-54.4
14,CC(=O)Nc1ccc(S(=O)(=O)N(C)c2ccc(O)cc2)cc1,2.53
15,CCOC(=O)c1c(NC(=O)c2cccs2)sc(CC)c1-c1cccs1,-11
16,CCOc1ccc(NC(=O)C(=O)NCCN2CCN(C(=O)c3ccc(C)cc3)CC2)cc1,-75.2
17,CCOc1ccc(Nc2nc(N)nc(CN(C)C3CCCCC3)n2)cc1,-71.5
18,COc1ccc(/C=N\NC(=O)CCN2CCN(c3ccccc3)CC2)cc1OC,-56.9
19,C=CCOC(=O)C1=C[C@H](c2ccc(C(F)(F)F)cc2)[C@@H](CCCO)[C@H](OCC)O1,-16.3
20,Cc1cc(=O)oc2c(C)c(OCC(=O)N3CCN(c4ccc(F)cc4)CC3)ccc12,-65.9
21,Cc1ccc(/C=C/C(=O)NCCCN2CCN(CCCNC(=O)/C=C/c3ccc(C)o3)CC2)o1,-78.3
22,Cc1ccc(-c2c[n+](CC(=O)Nc3ccccc3C)c3n2CCC3)cc1.[Cl-],-5.42

row,Structure (SMILES),"hERG current change (%, negative = inhibition) at 10uM [%]"
1,Cc1onc(C(=O)N2CCN(Cc3ccccc3)CC2)c1[N+](=O)[O-],-10.7
2,CC(=O)N(CC1CCCO1)c1nnc(-c2cnccn2)s1 (stereo not shown),12.8
3,O=C(NCC1CCCO1)c1cc(S(=O)(=O)N2CCOCC2)ccc1Cl (stereo not shown),16.5
4,O=C(Nc1ccccc1)NC1CCN(Cc2ccccc2)CC1,-39.4
5,O=C(CSc1nncc(=O)[nH]1)NC1CCCCC1,27
6,CC(C)(C)C(=O)N1CCC(O)(CS(=O)(=O)c2ccc(Cl)c(Cl)c2)CC1,-5.3
7,Cc1sc(NC(=O)CN2CCN(c3ccccn3)CC2)c(C#N)c1C,2.51
8,CN(C)c1ccc(CN2CC=C(c3ccc(F)cc3)CC2)cc1,-69.9
9,CN(CC(=O)NCCN1CCN(Cc2ccccc2)CC1)S(=O)(=O)c1cccc2nsnc12,-25.4
10,CCOc1ccc(Br)cc1C(=O)N/N=C/c1ccccn1,-40.8
11,COc1ccc(NC(=S)N(CCCN2CCC(C)CC2)Cc2cccs2)cc1Cl,-73.1
12,CCOc1ccc(C(=O)CCN2CCCCC2)cc1,-19.7
13,Cc1cc(C)nc(/N=C(\N)Nc2cccc([N+](=O)[O-])c2)n1,-28.7
14,Cn1c(=O)cc(OCC(=O)NCCCN2CCN(Cc3ccccc3)CC2)c2ccccc21,-17.8
15,CCn1ccnc1CN1CCCC(C(=O)c2ccc(SC)cc2)C1 (stereo not shown),-58.3
16,CC1CCCN(C(=O)Cn2nnc(-c3ccccc3F)n2)C1 (stereo not shown),13.8
17,COc1ccc(-c2cc(-c3n[nH]c(=S)n3-c3ccccc3Cl)[nH]n2)cc1,13.5
18,Cc1cc(C)n2nc(C(=O)N3CCCC(Nc4ccc(F)c(F)c4)C3)cc2n1 (stereo not shown),5.05
19,CCOC(=O)c1nnn(-c2nonc2N)c1CN(CC)CC,-7.44
20,O=C(NC1C2CC3CC(C2)CC1C3)c1ccc2c(c1)OCO2 (stereo not shown),-5.92
21,CC(C)Cn1c(N)c(C(=O)COC(=O)[C@@H]2CCCN2C(=O)c2cccs2)c(=O)n(C)c1=O,-8.74
22,CCN(CC)CCC(c1cc(OC)c(OC)c(OC)c1)c1c(OC)cc(OC)c2c(C)cc(=O)oc12 (stereo not shown),-48.5

row,Structure (SMILES),"hERG current change (%, negative = inhibition) at 10uM [%]"
1,CCCCn1c(=O)c(CCC(=O)OCC(=O)NC(=O)NCCC(C)C)nc2ccccc21,-9.31
2,Cc1ccc(S(=O)(=O)Oc2cccc(/C=N/n3cnnc3)c2)cc1,-49
3,COc1ccc(N(CC(=O)O)S(=O)(=O)c2ccc(OC)c(OC)c2)cc1,-29.6
4,CCO[C@@H]1OC(C(=O)N2CCOCC2)=C[C@H](C2CC2)[C@H]1CCCO,11.6
5,O=C(c1ccc(C(F)(F)F)cc1)c1c[nH]c(C(=O)NCCCn2ccnc2)c1,-70.4
6,Cc1ccc(CN2CCN(Cc3c(C)nn(C(C)C)c3C)CC2CCO)o1 (stereo not shown),-7.24
7,O=C(Nc1ccc(N2CCCC2)cc1)c1ccc2ccccc2c1,0.743
8,CCOC(=O)c1c(-c2ccccc2)csc1NC(=O)c1nn(CC)cc1Br,6.4
9,O=C(CSc1nnc(-c2ccncc2)n1-c1ccccc1)NC1CC1,4.69
10,COc1ccc(CN(C(=O)CN2C(=O)c3ccccc3S2(=O)=O)C(C(=O)NCC2CCCO2)c2ccncc2)cc1 (stereo not shown),-10.3
11,CCOc1cc(/C=N/NC(=O)c2ccc(N(C)S(=O)(=O)c3ccccc3)cc2)ccc1OC,-33
12,O=C(O)c1ccccc1-c1nc2ccccc2c(=O)n1O,14.9
13,COc1ccc(CC2(CO)CCN(Cc3ccc4nsnc4c3)CC2)cc1,-58.9
14,Cc1ccc(C(=O)CCC(=O)Nc2cccnc2)cc1C,12.4
15,CCn1cc(C(=O)NCCCN2CC(C)CC(C)C2)c(=O)c2cc(S(=O)(=O)N(C)C)ccc21 (stereo not shown),-55.5
16,CC1(c2ccccc2)NC(=O)N(CC(=O)Nc2ccc(N3CCOCC3)cc2N2CCOCC2)C1=O (stereo not shown),6.74
17,O=C(Nc1ccc(F)cc1F)c1ccco1,2.94
18,O=C(CCCC(=O)N/N=C\c1ccccn1)N/N=C\c1ccccn1,2.44
19,OCCN1CCN(CC#CCC(c2ccccc2)c2ccccc2)CC1,-22.9
20,O=C(Nc1ccc2snnc2c1)N1CCSCC1,6.76
21,CCCOc1ccc(C(O)(CCN2CCCCC2)c2ccccc2OC)cc1.Cl (stereo not shown),-29.9
22,CCc1ccc2nc(SCC(=O)Nc3nnc(C)s3)c(C)cc2c1,16

row,Structure (SMILES),"hERG current change (%, negative = inhibition) at 10uM [%]"
1,Cc1ccccc1NS(=O)(=O)c1ccc(OCCNS(C)(=O)=O)cc1,-4.01
2,COc1ccc(-c2cc(C(=O)NCCCN3CCOCC3)c3ccccc3n2)cc1OC,-7.5
3,CC1CC(C)CN(CCCNC(=O)Cn2ncn3cccc3c2=O)C1 (stereo not shown),-3.29
4,O=C(CSc1nnnn1-c1ccccc1)NCC1(N2CCOCC2)CCCCC1,-21.3
5,O=C(NC1CCCC1)C1(c2ccccc2)CCN(S(=O)(=O)c2ccccc2)CC1,-6.14
6,Cc1cc(C)cc(OCC(=O)Nc2ccc(CN3CCCCC3)cc2)c1,-43.7
7,CCN(CC1CCCO1)C(=O)c1cc(COc2ccccc2SC)on1 (stereo not shown),-85.6
8,Cc1ccc(S(=O)(=O)N(C)c2ccc(C(=O)N3CCN(Cc4ccc5c(c4)OCO5)CC3)cc2)cc1,-44.1
9,CCCN1CCC(=O)N([C@H](COc2ccccc2)c2ccccc2)CC1,-78.2
10,COC(=O)c1cc(S(=O)(=O)NCCc2ccccc2)c[nH]1,5.93
11,Cc1ccc(C)c(NS(=O)(=O)c2cc(C(=O)Nc3ccccc3-c3ccccc3)ccc2C)c1,18.2
12,Cc1ccc(C(=O)NC2CCSC2=O)cc1 (stereo not shown),7.89
13,CC(=O)c1ccc(NC(=O)Nc2ccc(Br)cc2C)cc1,22.3
14,CC(=O)c1cccc(NC(=O)CCS(=O)(=O)c2cc3c(cc2C)NC(=O)CO3)c1,1.62
15,O=C(COc1ccc(Br)cc1CNCCCN1CCOCC1)Nc1ccccc1,-47.8
16,O=c1c(Cc2c(F)cccc2Cl)c(O)ccn1Cc1ccc(F)cc1,-0.211
17,CCCCOc1ccc(C(O)(CCC)CCN2CCOCC2)cc1 (stereo not shown),-51.2
18,C=CCn1c(SCCN2CCOCC2)nc2c1c(=O)[nH]c(=O)n2C,8.38
19,O=C(Nc1nccs1)c1ccccn1,-3.04
